# Results taken from PubChem BioAssay (NCATS).
# Values without a mark were called inactive. Results filed as inconclusive are left out. Where a call stands in place of a potency, no number is given. Active and inactive are the calls of the source. Calls follow the shape of the dose curve; as a rule, active = well fitted curve in the direction sought with a large enough effect; inconclusive = small, poorly fitted or top-dose-only effect, or another doubt; inactive = no such curve, though single readings can be large; an effect the other way counts as inactive or inconclusive.
# Key:
# [1] = P-glycoprotein substrates identified in KB-8-5-11 adenocarcinoma cell line, qHTS therapeutic library screen (AID 1346987); also: nearly all actives have a fitted effect of over 65% in size; also: potency is read from the fitted curve at half-maximal effect
# Method in brief: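 KB-8-5-11, a colchicine-selected P-gp-overexpressing KB-3-1 subline, was grown without colchicine for the assay. Cells were seeded at 500 cells/well, dosed in concentration-response and incubated 72 h at 37 degree C, 5% CO2. Viability was read by CellTiter-Glo luminescence.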
# [2] = Primary qHTS for inhibitors of nuclear receptor binding SET domain protein 2 (NSD2) in an isogenic RCH-ACV NSD2 p.E1099K mutant (9B) (AID 1645876); also: nearly all actives have a fitted effect of over 70% in size; also: potency is read from the fitted curve at half-maximal effect
# [3] = Primary qHTS for inhibitors of nuclear receptor binding SET domain protein 2 (NSD2) in an RCH-ACV wild type WT cells (2C) (AID 1645877); also: nearly all actives have a fitted effect of over 70% in size; also: potency is read from the fitted curve at half-maximal effect
# [4] = molecular target: Glutathione peroxidase 1 (Homo sapiens) (UniProt P07203); assay: Primary qHTS Assay for Inhibitors of Recombinant Selenoprotein Glutathione Peroxidase 1 (GPX1) (AID 1845191); also: nearly all actives have a fitted effect of over 65% in size
# Sequence of Glutathione peroxidase 1 (Homo sapiens) (P07203 whole entry, looked up): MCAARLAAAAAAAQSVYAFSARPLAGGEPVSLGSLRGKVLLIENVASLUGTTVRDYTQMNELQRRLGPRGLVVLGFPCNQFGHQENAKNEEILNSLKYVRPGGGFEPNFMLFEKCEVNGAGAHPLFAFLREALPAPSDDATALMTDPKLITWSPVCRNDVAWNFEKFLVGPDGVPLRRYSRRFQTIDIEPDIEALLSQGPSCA
# Method in brief: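 GR-coupled assay: compounds preincubated 30 min at room temperature with GPX1, then reaction started with CHP; final 10 nM GPX1, 1 mM GSH, 0.5 mM CHP, 0.5 mM NADPH, 100 nM GR, 0.01% BSA, pH 7.5 Tris buffer. NADPH fluorescence (340/450 nm) read at 0 and 15 min.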
# [5] = molecular target: Phospholipid hydroperoxide glutathione peroxidase GPX4 (Homo sapiens) (UniProt P36969); assay: Primary qHTS Assay for Inhibitors of Recombinant Selenoprotein Glutathione Peroxidase 4 (GPX4) (AID 1845192); also: nearly all actives have a fitted effect of over 65% in size
# Sequence of Phospholipid hydroperoxide glutathione peroxidase GPX4 (Homo sapiens) (P36969 whole entry, looked up): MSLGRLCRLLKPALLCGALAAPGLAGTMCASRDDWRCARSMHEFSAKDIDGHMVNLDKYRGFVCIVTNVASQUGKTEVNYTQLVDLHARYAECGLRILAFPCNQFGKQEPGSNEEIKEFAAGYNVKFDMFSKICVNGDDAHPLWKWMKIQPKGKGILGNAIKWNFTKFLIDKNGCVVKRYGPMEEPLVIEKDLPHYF
# Method in brief: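 GR-coupled assay: recombinant GPX4 preincubated 30 min with compound at room temperature; final 200 nM GPX4, 1 mM GSH, 0.5 mM cumene hydroperoxide, 0.5 mM NADPH, 100 nM GR, 0.01% BSA, pH 7.5 Tris. NADPH fluorescence (340/450 nm) read at 0 and 15 min.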
# [6] = molecular target: Luciferin 4-monooxygenase (Photinus pyralis) (UniProt P08659); assay: Primary firefly luciferase (FLuc) qHTS assay for identification of artifact compounds. (AID 1845220); conditions: outcome: dose series up to 54.1 µM unless noted; also: nearly all actives have a fitted effect of over 60% in size
# Method in brief: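 Enzymatic FLuc inhibition assay: compounds pre-exposed to luciferin/ATP (10 uM each) for 15 min, then purified P. pyralis enzyme at 10 nM added. Read-out: luminescence at 5 min.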
# [7] = tested on: Nanoluciferase (engineered Oplophorus gracilirostris luciferase); assay: Primary Nanoluciferase (NLuc) qHTS assay for identification of artifact compounds. (AID 1845222);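 also: NLuc secreted into diluted conditioned medium of S16 cells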
# Method in brief: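 S16 cell supernatant NLuc, 1:55; cpds qHTS; 15 min RT dark; Nano-Glo substrate 1:100, 5 min; luminescence; Hill fit of % inhibition.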
# CRL-7250 = normal cell line; assay: Cytotoxic Profiling of Annotated Libraries Using Quantitative High-Throughput Screening (AID 1296008); conditions: Five cell lines viability, CellTiter-Glo ATP luminescence, 48-72 h; max response: stronger effect = lower value; also: nearly all actives have a fitted effect of over 60% in size; also: potency is read from the fitted curve at half-maximal effect
# Method in brief: (§1)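 Cells exposed to compounds for 48 or 72 hr at 37 degrees Celsius. Viability read as ATP-coupled luminescence with CellTiter-Glo after 10 min at room temperature.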
# HEK293 = assay: as above; conditions: Five cell lines viability, CellTiter-Glo ATP luminescence, 48-72 h; max response: stronger effect = lower value
# Method in brief: as §1
# NIH3T3 = assay: as above; conditions: Five cell lines viability, CellTiter-Glo ATP luminescence, 48-72 h; max response: stronger effect = lower value
# Method in brief: as §1
# C33A = assay: Primary qHTS to identify gynecologic anti-cancer compounds using libraries of approved drugs and bioactive compounds (AID 1345084); conditions: Gynecologic cancer cell panel viability, ATPlite luminescence, 48 h; series mostly up to 57.5 µM; also: nearly all actives have a fitted effect of over 55% in size; also: potency is read from the fitted curve at half-maximal effect
# Method in brief: (§2)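 Cells, 1,000 per well, were allowed to settle for 16 h at 37 C before compound addition. Five concentrations were tested for 48 h, and viability was read by ATPlite luminescence after 15 min at room temperature.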
# CASKI = assay: as above; conditions: Gynecologic cancer cell panel viability, ATPlite luminescence, 48 h; series mostly up to 57.5 µM
# Method in brief: as §2
# Es-2 = assay: as above; conditions: Gynecologic cancer cell panel viability, ATPlite luminescence, 48 h; series mostly up to 57.5 µM
# Method in brief: as §2
# HeLa = assay: as above; conditions: Gynecologic cancer cell panel viability, ATPlite luminescence, 48 h; series mostly up to 57.5 µM
# Method in brief: as §2
# Hek293T = assay: as above; conditions: Gynecologic cancer cell panel viability, ATPlite luminescence, 48 h, control line for the selectivity index; series mostly up to 57.5 µM
# Method in brief: as §2
# OV90 = assay: as above; conditions: Gynecologic cancer cell panel viability, ATPlite luminescence, 48 h; series mostly up to 57.5 µM
# Method in brief: as §2
# PA-1 = assay: as above; conditions: Gynecologic cancer cell panel viability, ATPlite luminescence, 48 h; series mostly up to 57.5 µM
# Method in brief: as §2
# Tov-21-G = assay: as above; conditions: Gynecologic cancer cell panel viability, ATPlite luminescence, 48 h; series mostly up to 57.5 µM
# Method in brief: as §2
# Tov112D = assay: as above; conditions: Gynecologic cancer cell panel viability, ATPlite luminescence, 48 h; series mostly up to 57.5 µM
# Method in brief: as §2
# HaCat = assay: Cytotoxic Profiling of Annotated Libraries Using Quantitative High-Throughput Screening (AID 1296008); conditions: Five cell lines viability, CellTiter-Glo ATP luminescence, 48-72 h; max response: stronger effect = lower value; also: nearly all actives have a fitted effect of over 60% in size; also: potency is read from the fitted curve at half-maximal effect
# Method in brief: as §1
smiles,measurement,setting,value
C=C(C)[C@@H]1[C@H]2OC(=O)[C@H]1[C@]1(O)C[C@H]3O[C@]34C(=O)O[C@H]2[C@]14C,Potency,[1],inactive
same,Potency,[2],inactive
same,Potency,[3],inactive
same,Potency,[4],inactive
same,Potency,[5],inactive
same,outcome,[6],inactive
same,Potency,[7],inactive
same,outcome,CRL-7250,inactive
same,outcome,HEK293,inactive
same,outcome,NIH3T3,inactive
same,Potency,C33A,inactive
same,Potency,CASKI,inactive
same,Potency,Es-2,inactive
same,Potency,HeLa,inactive
same,Potency,Hek293T,inactive
same,Potency,OV90,inactive
same,Potency,PA-1,inactive
same,Potency,Tov-21-G,inactive
same,Potency,Tov112D,inactive
C[C@@]1(CO)[C@H](O)CC[C@@]2(C)[C@H]1CC[C@H]1C[C@@H]3C[C@@]12CC[C@]3(O)CO,Potency,[2],3.19 µM (active)
same,Potency,[3],2.84 µM (active)
same,Potency,[4],inactive
same,Potency,[5],inactive
same,outcome,[6],inactive
same,Potency,[7],inactive
same,max response,CRL-7250,-2.86%
same,Potency,HEK293,2.55 µM (active)
same,Potency,HaCat,9.04 µM (active)
same,Potency,NIH3T3,6.4 µM (active)
same,Potency,C33A,inactive
same,Potency,CASKI,inactive
same,Potency,HeLa,inactive
same,Potency,Hek293T,inactive
same,Potency,Tov-21-G,inactive
CN1Cc2c(ccc3c2OCO3)[C@@H]2[C@H]1c1cc3c(cc1C[C@@H]2O)OCO3,Potency,[1],1.61 µM (active)
same,Potency,[2],2.84 µM (active)
same,Potency,[3],2.26 µM (active)
same,Potency,[4],inactive
same,Potency,[5],inactive
same,outcome,[6],inactive
same,Potency,[7],inactive
same,Potency,CRL-7250,4.04 µM (active)
same,Potency,HEK293,3.6 µM (active)
same,Potency,NIH3T3,2.55 µM (active)
same,Potency,C33A,7.08 µM (active)
same,Potency,Es-2,4.47 µM (active)
same,Potency,HeLa,3.16 µM (active)
same,Potency,PA-1,4.47 µM (active)
same,Potency,Tov112D,3.55 µM (active)
